Cruzain noTriton = inhibitors of Trypanosoma cruzi cruzain without detergent; purified cruzain, Z-FR-AMC fluorescence, no detergent; hit rate 2.3% among 200,000; Potency, µM, for inactives: max response, negative = inhibition, most hits filed as inhibitors; P25779; AID 1476;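 note: plate controls were enzyme without inhibitor for no effect and buffer without enzyme for full effect; nearly all actives have a fitted effect of over 40% in size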
Target sequence (P25779 123-467 limits assumed): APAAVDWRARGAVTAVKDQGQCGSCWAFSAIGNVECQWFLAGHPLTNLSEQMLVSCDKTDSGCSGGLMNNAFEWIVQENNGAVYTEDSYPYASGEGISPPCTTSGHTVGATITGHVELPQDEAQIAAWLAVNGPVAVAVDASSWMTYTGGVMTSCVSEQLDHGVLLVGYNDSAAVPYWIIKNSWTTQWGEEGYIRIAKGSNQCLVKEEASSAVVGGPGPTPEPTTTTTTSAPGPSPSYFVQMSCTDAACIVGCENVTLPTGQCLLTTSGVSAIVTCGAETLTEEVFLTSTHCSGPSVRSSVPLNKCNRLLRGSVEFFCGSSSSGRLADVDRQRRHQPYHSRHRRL
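Purified cruzain at 1.5 nM, pre-incubated 15 min with compound at room temperature in 100 mM sodium acetate pH 5.5, 5 mM DTT, 0.00005% Triton X-100. Reaction started with 2 uM Z-FR-AMC; AMC fluorescence increase over 60 s gives rate.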
Cruzain Triton = blocks cruzain activity in presence of Triton detergent; purified cruzain, Z-FR-AMC fluorescence, 0.01% Triton; P25779; Potency, µM, for inactives: max response, negative = inhibition, usual class: inhibitors; hit rate 0.43% among 200,000; AID 1478;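 note: plate controls were neutral wells for no effect and buffer without enzyme for full effect; nearly all actives have a fitted effect of over 40% in size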
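Detergent-containing run (0.01% Triton X-100) in acetate buffer pH 5.5 with 5 mM DTT: enzyme at 1.5 nM final, 15 min compound preincubation at room temperature, then 2 uM Z-FR-AMC substrate. Activity taken as 60 s fluorescence increase at 360/450 nm.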
Papain inh = papain (Carica papaya) inhibition counter-screen; shares compounds with Cruzain Triton; purified papain, Z-FR-AMC fluorescence cleavage; Potency, µM, inactives show max response, negative = inhibition, hits mostly inhibitors; hit rate 41% among 410; AID 2161;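 note: 0% = no-compound wells and -100% = no-enzyme wells; nearly all actives have a fitted effect of over 35% in size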
Target sequence (P00784 whole entry, looked up): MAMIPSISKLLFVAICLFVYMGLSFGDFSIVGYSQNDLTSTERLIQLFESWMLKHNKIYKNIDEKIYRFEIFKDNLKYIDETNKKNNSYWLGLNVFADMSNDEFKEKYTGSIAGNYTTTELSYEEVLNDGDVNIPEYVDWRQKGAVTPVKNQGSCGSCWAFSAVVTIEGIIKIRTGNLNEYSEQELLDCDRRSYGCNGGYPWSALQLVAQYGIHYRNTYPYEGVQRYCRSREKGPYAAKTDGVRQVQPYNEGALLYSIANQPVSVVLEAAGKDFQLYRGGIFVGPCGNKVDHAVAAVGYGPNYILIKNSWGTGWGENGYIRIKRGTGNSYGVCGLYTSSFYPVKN
An asterisk follows results filed as active; ? = inconclusive; . = no result shown. An excerpt weighted towards active compounds, which were near 2.4% of everything screened. Calls come from the whole dose curve; as a rule, active = well fitted curve in the direction sought with a large enough effect; inconclusive = small, poorly fitted or top-dose-only effect, or another doubt; inactive = no such curve, though single readings can be large; an effect the other way counts as inactive or inconclusive. Potency is the fitted concentration of half-maximal effect.

SMILES | Cruzain noTriton | Cruzain Triton | Papain inh
Cc1ccc(OCCCCn2c(CCNC(=O)C3CCCCC3)nc3ccccc32)cc1 | . | . | 32µM*
CCOC(=O)c1ccc(CN(Cc2ccc(Cl)cc2Cl)S(=O)(=O)c2cccc(Cl)c2)cc1 | 16% | 1% | .
CCOC(=O)CNC(=O)C1CCCCC1 | . | . | -18%
O=C(COC(=O)CNC(=O)C1CCCCC1)NC1CC1 | . | . | 25µM*
COc1cccc(CNC(=O)c2ccc3c(c2)N(Cc2ccc(F)cc2Cl)C(=O)c2ccccc2S3)c1 | 13µM* | 1% | 7%
CCC(C)NC(=O)c1ccc2nc(-c3cccs3)c(-c3cccs3)nc2c1 (stereo not given) | . | . | -3%
Cc1ccc2[nH]c(=O)c(CN(CCO)Cc3nnnn3Cc3ccccc3)cc2c1 | . | . | 3%
COCCOC(=O)c1c(-c2ccccc2)c(-c2ccccc2)nn(C)c1=O | 11% | -1% | .
CC(C)(C)c1ccc(OCCn2c(CCNC(=O)C3CCCCC3)nc3ccccc32)cc1 | . | . | -20%
CCOC(=O)c1cc(S(=O)(=O)NCc2ccc(C)cc2)[nH]n1 | 2% | -2% | .
CCCCNC(=O)CCn1c(=O)c2ccccc2n(Cc2cccc(Cl)c2)c1=O | 8% | -1% | .
COc1ccc(Oc2nccc(-c3ccc(Cl)cc3)n2)cc1 | -3% | 2% | .
COc1ccc(Cl)cc1NC(=O)c1nc(S(C)(=O)=O)ncc1N(Cc1ccc(C)cc1)Cc1ccco1 | ? | 0% | .
CCc1ccc2[nH]c(=O)c(CN(Cc3cccnc3)Cc3nnnn3Cc3ccccc3)cc2c1 | . | . | -4%
CCCCCCc1cc2cc(-c3nnc(-c4ccccc4O)o3)c(=O)oc2cc1O | -10% | -2% | .
CCc1ccc(NC(=O)Cn2c(SCc3ccc(C)cc3)nc3ccncc32)cc1 | . | . | -3%
O=C(CSc1nnc(-c2ccco2)c(-c2ccco2)n1)Nc1ccccc1 | 20µM* | 22µM* | 25µM*
O=C(NCCCc1nc2ccccc2n1CCCOc1ccccc1)C1CCCCC1 | . | . | 10%
Cc1ccc2[nH]c(=O)c(CN(CCCO)Cc3nnnn3Cc3ccccc3)cc2c1 | . | . | -5%
Cc1csc(NC(=O)CSc2nnc(C)s2)n1 | -11% | 0% | .
Cn1c(=O)c2c(-c3ccccc3)n(-n3cnnc3)cc2n(C)c1=O | 6.3µM* | 8.9µM* | 13µM*
Oc1oc(-c2ccco2)nc1C=Nc1ccccc1 | -9% | -21% | .
COc1ccc(CCCc2nnc(SCC(=O)Nc3cccc(F)c3C)o2)cc1 | 3% | -4% | .
O=C(NCCCN1CCN(c2cccc(Cl)c2)CC1)c1ccc2nc(Cc3ccccc3)oc2c1 | 2% | -9% | .
C=CC(C)(C)c1[nH]c2ccccc2c1C1=C(O)C(=O)C(c2c[nH]c3c(CC=C(C)C)cccc23)=C(O)C1=O | ? | 32µM* | 4.5µM*
SMILES | Cruzain noTriton | Cruzain Triton | Papain inh
O=C(Nc1nnc(SCc2ccc(Cl)cc2)s1)c1ccco1 | ? | 6% | .
CCOc1ccc(CN2C(=O)c3ccccc3Sc3ccc(C(=O)NC)cc32)cc1 | ? | -6% | .
CC(C)COC(=O)c1nnsc1NC(=O)Nc1ccccc1 | 16µM* | 3% | 12%
CCc1ccccc1NC(=O)CSc1nnc([C@@H](N)Cc2c[nH]c3ccccc23)o1 | 10µM* | 10µM* | 7%
O=C(NCCCc1nc2ccccc2n1CCCCOc1ccccc1)C1CCCCC1 | . | . | 5%
CC[C@H]1OC(=O)[C@H](C)[C@@H](O[C@H]2C[C@@](C)(OC)[C@@H](O)[C@H](C)O2)C(C)[C@@H](O[C@@H]2O[C@H](C)C[C@H](N(C)C)[C@@H]2O)[C@](C)(OC)C[C@@H](C)C(=O)[C@H](C)[C@@H](O)[C@]1(C)O (stereo not given in full) | -2% | 3% | .
S=C(NC1CCCCC1)N(CCc1nc2ccccc2[nH]1)C1CCCC1 | 11% | 13µM* | 7%
O=C(O)c1cc2cc(Cl)cc(Cl)c2oc1=O | ? | -3% | .
C(/Oc1ccccc1)=C1\Nn2c(nnc2-c2cc(-c3ccccc3)n[nH]2)S1 | . | . | 11%
O=c1c(-c2ccc(Cl)cc2)nc2cnc(N3CCOCC3)nc2n1Cc1ccc(F)cc1 | 4% | 1% | .
COCCN1C(=O)N[C@@H](c2cccc(C(F)(F)F)c2)C(C(C)=O)=C1C | 12% | -1% | .
O=C1/C(=C/c2ccccc2)Nc2ccccc21 | -11% | -5% | .
COc1cc(-c2nn3c(-c4cc(-c5ccccc5)n[nH]4)nnc3s2)cc(OC)c1OC | . | . | -2%
Cc1ccc(NC(=O)C2CCN(S(=O)(=O)c3c(C)noc3/C=C/c3cccs3)CC2)cc1F | ? | -2% | .
O=C(NCCc1nc2ccccc2n1CCCCOc1ccccc1)C1CCCCC1 | . | . | 25µM*
C=Cn1ccnc1P(=S)(c1ccc2c(c1)c1ccccc1n2CC)c1nccn1C=C | ? | -4% | 6%
CCCn1c2ccc(F)cc2c2nnc(SCCN3CCCCC3)nc21 | 2µM* | 2µM* | 13µM*
Cc1ccc(-c2nnc(Nc3ccc(O)cc3)c3ccccc23)cc1S(=O)(=O)N1CCN(C)CC1 | -12% | -10% | .
Cc1c(-c2ccccc2)c(=O)oc2c(CN3CCCC3)c(O)ccc12 | ? | -3% | .
COc1ccccc1OCCn1c(NC(=O)c2ccc(Cl)cc2)nc2ccccc21 | 3% | -2% | .
Cc1ccccc1NC(=O)CSc1nnc(-c2ccco2)c(-c2ccco2)n1 | 3.2µM* | 25µM* | 14µM*
Cc1ccc(C(=O)N/C(=C\c2ccc([N+](=O)[O-])cc2)C(=O)NCCc2ccccc2)cc1 | ? | 0% | .
COc1cccc(-n2c(SCC(=O)Nc3cc(C)ccc3C)nc3c(oc4ccccc43)c2=O)c1 | -9% | -1% | .
CCCCNC(=O)Cn1c(SCc2ccccc2C)nc2ccncc21 | . | . | -3%
COc1ccc(CNC(=O)CSc2ncc(S(=O)(=O)c3ccc(Br)cc3)c(=O)[nH]2)cc1 | ? | -9% | .
SMILES | Cruzain noTriton | Cruzain Triton | Papain inh
Cc1oc(=O)c(NC(=O)c2ccccc2)cc1C(=O)c1ccccc1 | 0.79µM* | 3.2µM* | 5%
CCCn1c(SCC(=O)N2CC(=O)Nc3ccccc32)nc2ccccc21 | 4% | 13µM* | 11%
O=C(NCCc1nc2ccccc2n1CCCOc1ccccc1)C1CCCCC1 | . | . | -20%
Cc1cc(-n2c(C)nc3ccccc3c2=O)ccc1NC(=O)c1ccc([N+](=O)[O-])cc1 | 14% | 1% | .
Cc1ccccc1OCCCn1c(CCNC(=O)C2CCCCC2)nc2ccccc21 | 3% | 3.2µM* | -19%
CCOc1cc(/C=C(/C#N)c2nc3ccccc3[nH]2)ccc1Oc1ccc([N+](=O)[O-])cn1 | -8% | -4% | .
Cc1noc(C)c1C(=O)N1CCC2(CCCN(C(=O)Nc3ccccc3)C2)CC1 | 1% | -1% | .
CC1(C)Cc2c(C#N)c(NCCN3CCOCC3)nc(-c3ccco3)c2CO1 | 3% | -8% | .
Cc1ccc2c(c1)C(=O)CCN2 | 2% | -1% | .
COc1cccc(CNC(=O)CSc2n[nH]c(-c3ccccc3Cl)n2)c1 | -13% | 3% | .
Cc1ccc(CN(Cc2cc3cc(C)ccc3[nH]c2=O)Cc2nnnn2Cc2ccccc2)cc1 | . | . | -12%
Cc1ccc(NC(=S)c2nc3ccccc3[nH]2)c(C)c1 | -24% | -8% | .
NC[C@H]1O[C@H](n2cnc3c(N)ncnc32)C[C@@H]1O | 7% | 0% | .

Screens: PubChem, National Center for Advancing Translational Sciences (NCATS)
